# Experimental data from the antibiotic and cytotoxicity screens of Wong et al. (2023).
# About 1,500 (3.8%) of roughly 39,000 compounds were called active. For the sample, actives were picked, then their nearest neighbours and some compounds at random.
# Tested on: HSkMC (human skeletal muscle cells)
# Experiment: cytotoxicity call (relative viability < 0.9)
# Settings: 10 µM
row,SMILES,cytotoxicity call
1,O=C(NO)c1cn(CC(=O)N2CCC3(CC2)C(=O)NCN3c2ccccc2)nn1,inactive
2,CN(C)CCO[C@@H]1CC[C@@H]2[C@H]1OCCN2S(C)(=O)=O,inactive
3,OC[C@@H]1CC[C@@H]2O[C@H](CCc3ccc(C#CCc4ccccc4)cc3)[C@@H](n3cc(-c4ccccc4)nn3)C[C@@H]2O1,inactive
4,CCS(=O)(=O)N[C@H]1C=C[C@@H](CC(=O)NCc2ccc(Cl)cc2)O[C@@H]1CO,inactive
5,Cc1ccc(S(=O)(=O)N(C)C[C@@H]2Oc3cc(Br)ccc3S(=O)(=O)N([C@@H](C)CO)C[C@@H]2C)cc1,inactive
6,COc1ccc([C@@H]2CC(=O)c3c(O)cc(O[C@@H]4O[C@H](CO[C@@H]5O[C@@H](C)[C@H](O)[C@@H](O)[C@H]5O)[C@@H](O)[C@H](O)[C@H]4O)cc3O2)cc1O,inactive
7,Cc1cccc2c3c(ccc12)C1=C(C(=O)C3=O)C(C)CO1 (stereo not given),inactive
8,COc1cc2c(cc1O)CCN[C@]21CS[C@@H]2c3c(OC(C)=O)c(C)c4c(c3[C@H](COC1=O)N1[C@@H]2[C@H]2c3c(cc(C)c(OC)c3O)C[C@@H]([C@@H]1O)N2C)OCO4,active
9,c1ccc(-c2nc(C34CC5CC(CC(C5)C3)C4)cs2)cc1,inactive
10,Cc1onc(NS(=O)(=O)c2ccccc2-c2ccc(-c3ncco3)cc2CN(C)C(=O)CC(C)(C)C)c1C,inactive
11,COC[C@H]1CN(C)N=C(C2CC2)O1,inactive
12,Nc1nc(Cl)nc2c1ncn2[C@H]1C[C@@H](O)[C@@H](CO)O1,inactive
13,Cc1noc(C)c1S(=O)(=O)Nc1ccc2c(c1)C(=O)N([C@H](C)CO)C[C@H](C)[C@@H](CN(C)C(=O)Nc1cccc3ccccc13)OCCCC[C@H](C)O2,active
14,COc1ccccc1CN(C)C[C@H]1OCc2ccccc2-c2c(n(C)c3ccccc23)C(=O)N([C@@H](C)CO)C[C@@H]1C,inactive
15,CC(C)C[N+]1(C)Cc2ccccc2C1,inactive
16,COc1ccc(CN(C)C[C@@H]2OCCCC[C@H](C)Oc3ccc(NC(=O)Nc4ccc(F)cc4)cc3C(=O)N([C@@H](C)CO)C[C@@H]2C)cc1,inactive
17,C[C@H](CO)N1C[C@H](C)[C@H](CN(C)C(=O)C2CCC2)Oc2cc(C#Cc3ccncc3)ccc2S1(=O)=O,inactive
18,NC(=O)c1ccc([N+](=O)[O-])cc1Cl,inactive
19,C[C@@H]1CCCCO[C@H](CN(C)C(=O)Cc2ccccc2)[C@H](C)CN([C@H](C)CO)C(=O)c2cc(NS(=O)(=O)c3cccs3)ccc2O1,inactive
20,C[C@H]1CN([C@@H](C)CO)C(=O)c2cc(NS(=O)(=O)c3ccc(F)cc3)ccc2O[C@H]1CN(C)S(=O)(=O)c1ccccc1,inactive
21,C[C@@H]1CN([C@@H](C)CO)C(=O)c2cccc(NC(=O)NC3CCCCC3)c2O[C@@H]1CN(C)C(=O)Nc1ccc(C(F)(F)F)cc1,active
22,C[C@@H]1CN([C@@H](C)CO)C(=O)c2cc(NC(=O)Nc3ccc(C(F)(F)F)cc3)ccc2O[C@@H]1CN(C)Cc1ccc(Oc2ccccc2)cc1,active
23,COc1ccc(CN(C)C[C@H]2Oc3c(NC(=O)C4CCOCC4)cccc3C(=O)N([C@@H](C)CO)C[C@@H]2C)cc1,inactive
24,C[C@@H]1CCCCO[C@H](CN(C)S(=O)(=O)c2ccc(F)cc2)[C@H](C)CN([C@@H](C)CO)C(=O)c2cc(NS(=O)(=O)c3ccc(Cl)cc3)ccc2O1,inactive

row,SMILES,cytotoxicity call
1,Cc1ccc(S(=O)(=O)Nc2ccc3c(c2)C(=O)N([C@H](C)CO)C[C@@H](C)[C@@H](CN(C)Cc2ccc(C(F)(F)F)cc2)O3)cc1,active
2,C[C@@H]1CN([C@@H](C)CO)C(=O)c2cc(NC(=O)Nc3ccc(C(F)(F)F)cc3)ccc2O[C@@H](C)CCCCO[C@H]1CN(C)Cc1ccc(Cl)c(Cl)c1,inactive
3,CC(=O)NCCCC[C@@H]1NC(=O)[C@H]2C[C@@H](C(=O)NCc3ccc(F)cc3)[C@@H](c3ccc(O)cc3)N2C1=O,inactive
4,C[C@@H]1CN([C@@H](C)CO)C(=O)Cc2cc(NC(=O)Nc3ccc(F)cc3)ccc2O[C@H]1CN(C)Cc1ccc(Cl)c(Cl)c1,active
5,C[C@@H]1CN([C@H](C)CO)C(=O)c2cc(NC(=O)Nc3ccccc3)ccc2O[C@@H](C)CCCCO[C@@H]1CN(C)Cc1ccc(Cl)c(Cl)c1,inactive
6,C[C@H]1CCCCO[C@H](CN(C)C(=O)c2ccccc2)[C@@H](C)CN([C@@H](C)CO)C(=O)c2cc(NC(=O)Nc3ccc(C(F)(F)F)cc3)ccc2O1,inactive
7,C[C@@H]1CN([C@H](C)CO)C(=O)c2cc(NC(=O)NC3CCCCC3)ccc2O[C@H]1CN(C)Cc1ccc(-c2ccccc2)cc1,inactive
8,C[C@@H]1CCCCO[C@@H](CN(C)S(=O)(=O)c2ccccc2)[C@H](C)CN([C@@H](C)CO)C(=O)c2cc(NC(=O)Nc3ccc(C(F)(F)F)cc3)ccc2O1,inactive
9,C[C@@H]1CN([C@@H](C)CO)C(=O)c2cc(NS(=O)(=O)c3cn(C)cn3)ccc2O[C@@H]1CN(C)C(=O)Nc1ccc(F)cc1,inactive
10,COc1ccc(S(=O)(=O)Nc2ccc3c(c2)C(=O)N([C@@H](C)CO)C[C@@H](C)[C@@H](CN(C)C(=O)Nc2ccc(C(F)(F)F)cc2)OCCCC[C@@H](C)O3)cc1,inactive
11,C[C@@H]1CN([C@@H](C)CO)C(=O)c2cc(NC(=O)Cc3cn(C)c4ccccc34)ccc2O[C@@H]1CN(C)C(=O)Nc1ccc(C(F)(F)F)cc1,active
12,C[C@H]1CN([C@@H](C)CO)S(=O)(=O)c2ccc(C#CC3(O)CCCC3)cc2O[C@@H]1CN(C)C(=O)Nc1cccc(F)c1,active
13,COc1ccc(CN(C)C[C@H]2Oc3c(NC(=O)c4ccc(-c5nccs5)cc4)cccc3C(=O)N([C@H](C)CO)C[C@@H]2C)cc1,inactive
14,Cc1ccc(S(=O)(=O)Nc2ccc3c(c2)C(=O)N([C@@H](C)CO)C[C@@H](C)[C@@H](CN(C)Cc2ccc(Oc4ccccc4)cc2)O3)cc1,active
15,CC1CC2C3CCC4=CC(=O)C=CC4(C)C3(Cl)C(O)CC2(C)C1(OC(=O)c1ccco1)C(=O)CCl (stereo not given),active
16,C[C@H](CO)N1C[C@H](C)[C@@H](CN(C)Cc2ccc(C(F)(F)F)cc2)Oc2c(NS(=O)(=O)c3ccc(Cl)cc3)cccc2C1=O,inactive
17,COc1ccc(-c2cnc3c(c2)C(=O)N([C@H](C)CO)C[C@H](C)[C@H](CN(C)S(=O)(=O)c2ccc(F)cc2)O3)cc1,inactive
18,O=C(C[C@H]1CC[C@@H](NC(=O)Cc2ccccn2)[C@H](CO)O1)NCCc1ccncc1,inactive
19,CN1CCN(C(=O)C[C@@H]2C=C[C@@H](NS(=O)(=O)c3cccc(F)c3)[C@@H](CO)O2)CC1,inactive
20,COc1ccc(CNC(=S)NCCO)cc1,inactive
21,CN1C(=O)c2cc(NC(=O)C3CCCC3)ccc2OC[C@@H]2O[C@H](CC(=O)NCCc3ccncc3)CC[C@@H]21,inactive
22,CC(C)NC(=O)N(C)C[C@@H]1Oc2ccc(NC(=O)CCCN(C)C)cc2CC(=O)N([C@H](C)CO)C[C@@H]1C,inactive
23,CCCNC(=O)Nc1ccc2c(c1)C(=O)N(C)C[C@@H](OC)[C@H](C)CN(Cc1ccc(-c3ccccn3)cc1)[C@H](C)CO2,inactive
24,C[C@@H]1CN([C@@H](C)CO)C(=O)c2cc(NC(=O)Nc3ccc4c(c3)OCO4)ccc2O[C@@H](C)CCCCO[C@H]1CN(C)C(=O)c1ccccc1,inactive

row,SMILES,cytotoxicity call
1,O=c1cc(O)nc[nH]1,inactive
2,Cc1ccc(S(=O)(=O)Nc2ccc3c(c2)C(=O)N([C@@H](C)CO)C[C@H](C)[C@@H](CN(C)C(=O)Nc2c(C)noc2C)OCCCC[C@@H](C)O3)cc1,inactive
3,CCCN1C[C@H](C)[C@@H](O)[C@](C)(O)[C@@H](CC)OC(=O)[C@H](C)[C@@H](O[C@H]2C[C@@](C)(OC)[C@@H](O)[C@H](C)O2)[C@H](C)[C@@H](O[C@@H]2O[C@H](C)C[C@H](N(C)C)[C@H]2O)[C@](C)(O)C[C@H]1C,inactive
4,C[C@H](CO)N1C[C@H](C)[C@H](CN(C)C(=O)NC2CCCCC2)Oc2ccc(NS(=O)(=O)c3cn(C)cn3)cc2CC1=O,inactive
5,C[C@@H]1CN([C@@H](C)CO)C(=O)c2cc(NC(=O)c3ccncc3)ccc2O[C@@H](C)CCCCO[C@H]1CN(C)C(=O)Nc1ccccc1,inactive
6,COc1cc2c(cc1OC)-c1c(oc3c4c(ccc3c1=O)OC(C)(C)C=C4)CO2,inactive
7,C[C@@H]1CN([C@H](C)CO)C(=O)Cc2cc(NC(=O)Nc3ccc(F)cc3)ccc2O[C@H]1CN(C)Cc1ccc(-c2ccccc2)cc1,active
8,Cc1c(-c2ccc(C(N)=O)c3[nH]c4cc(C(C)(C)O)ccc4c23)cccc1-n1cnc2ccccc2c1=O,active
9,CCNC(=O)C[C@@H]1C=C[C@@H](NC(=O)C2CC2)[C@@H](CO)O1,inactive
10,C[C@@H]1CCN(C(=O)[C@H](CCCNC(=N)N)NS(=O)(=O)c2cccc3c2NC[C@H](C)C3)[C@@H](C(=O)O)C1,inactive
11,Cc1ccc(S(=O)(=O)Nc2ccc3c(c2)C(=O)N([C@H](C)CO)C[C@@H](C)[C@H](CN(C)CC2CCCCC2)OCCCC[C@@H](C)O3)cc1,inactive
12,COc1ccc(CN(C)C[C@H]2Oc3ccc(NC(=O)Nc4ccc(C(F)(F)F)cc4)cc3CC(=O)N([C@@H](C)CO)C[C@H]2C)cc1,active
13,CCCC#Cc1cnc2c(c1)C(=O)N([C@H](C)CO)C[C@@H](C)[C@@H](CN(C)S(=O)(=O)c1cn(C)cn1)O2,inactive
14,CN1CCCCC[C@@H]1C(=O)O,inactive
15,C[C@@H]1CCCCO[C@H](CN(C)C(=O)Nc2cccc3ccccc23)[C@@H](C)CN([C@H](C)CO)C(=O)c2cc(NC(=O)NC3CCCCC3)ccc2O1,inactive
16,O=C1c2c(O)ccc(O)c2C(=O)c2c(NCCNCCO)ccc(NCCNCCO)c21,active
17,COc1ccc(NC(=O)Nc2cccc3c2O[C@@H](CN(C)Cc2ccc(-c4ccccc4)cc2)[C@H](C)CN([C@@H](C)CO)C3=O)cc1,inactive
18,COc1cccc(NC(=O)N2C[C@@H](O)COC[C@H]3O[C@H](CC(=O)NCCCN4CCOCC4)CC[C@@H]32)c1,inactive
19,CCOC(=O)CN1CCN(C=O)CC1,inactive
20,C[C@H](CO)N1C[C@H](C)[C@H](CN(C)Cc2ccc(Oc3ccccc3)cc2)Oc2ccc(NC(=O)C3CCCCC3)cc2C1=O,inactive
21,CCCN1C(C)=C(C(=O)OC)[C@@H](c2cccc([N+](=O)[O-])c2)C(C(=O)ON2CCC(c3ccccc3)(c3ccccc3)CC2)=C1C,active
22,C[C@H]1CCCCO[C@@H](CN(C)Cc2ccccc2)[C@@H](C)CN([C@@H](C)CO)C(=O)c2cc(NC(=O)Nc3ccc(F)cc3)ccc2O1,active
